In the library only some 3.9% were active in any assay of this set; here they are far more common.
ALR inh = blocks human ALR sulfhydryl oxidase activity; P55789; purified ALR, DTT oxidation, H2O2 HRP-luminol luminescence; inhibition, % (no concentration beside the values); 290,000 compounds, 3.8% hits;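 active means mean replicate inhibition above about 79%, with every replicate also reaching it, limit read from the data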
Target sequence (P55789 whole entry, looked up): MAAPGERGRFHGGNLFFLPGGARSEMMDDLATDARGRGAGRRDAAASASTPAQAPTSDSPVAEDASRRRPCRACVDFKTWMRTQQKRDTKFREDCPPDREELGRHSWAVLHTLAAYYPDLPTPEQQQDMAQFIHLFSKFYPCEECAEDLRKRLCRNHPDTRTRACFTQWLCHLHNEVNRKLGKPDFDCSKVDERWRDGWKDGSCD
NSD2 HMT inh = blocks human histone methyltransferase NSD2; inhibition, % at 12.5 µM; 310,000 compounds, 0.54% hits; NSD2 peptide methylation, AlphaScreen, 120 min; O96028; in the data active means inhibition above about 50%
Glyco luc inh = blocks N-linked glycosylation in D54 reporter cells. D54 ERlucT glycosylation luciferase reporter, 24 h; percent of 100 nM tunicamycin response. reporter increase, % at 12.5 µM. 360,000 compounds, 0.23% hits. AID 588692;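 active means mean luciferase reporter signal, scaled so untreated is 0 and the glycosylation-blocking control 100, at or above a set limit in every replicate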;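 further: luciferase carries N-glycosylation sites so blocking glycosylation raises the light; 0% = median of neutral control wells and 100% = median of 100 nM tunicamycin wells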
CASP6 VEID inh = inhibitors of human caspase-6; P55212; purified caspase-6, Z-VEID-R110 cleavage fluorescence; inhibition, % at 12.5 µM; 350,000 compounds, 0.53% hits;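 active means mean inhibition across replicates at least about 35%, with every replicate also reaching that limit, limit read from the data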;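 further: 0% = median of neutral control wells and 100% = no fluorescence left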
CDK5 inh = blocks human CDK5/p35 kinase activity; Recombinant CDK5/p35, ADP-Glo luminescence, 60 min; 330,000 compounds, 0.01% hits; inhibition, % at 10 µM; AID 488839;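 active means highest replicate inhibition of at least 50% and at least 75% of replicates reaching 50%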;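 further: plate controls were DMSO neutral control for no effect and GW8510 at 10 µM for full effect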
SUMO Mot1 rescue = inhibitors of SUMOylation pathway: yeast Mot1-301 growth rescue | growth rescue, % at 18.8 µM | S. cerevisiae Mot1-301 growth rescue, ATP luminescence, 38.5C; percent above DMSO median, 100 means doubled | 320,000 compounds, 1% hits;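 active means every valid replicate shows activation above 250% relative to neutral control wells; inactive means the rest, any valid replicate at or below 250%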;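 further: OY570 slx delta 5 strain wells were the positive control but not used for scaling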
* marks the source's active call; other numbers are inactive results; x = no result shown.

SMILES | ALR inh | NSD2 HMT inh | Glyco luc inh | CASP6 VEID inh | CDK5 inh | SUMO Mot1 rescue
Cn1nc(-c2ccc(Cl)cc2)c2cc(C(=O)NCCCN3CCOCC3)sc21 | 95* | x | 33* | x | 0 | 6
COc1ccc(N2CCN(C(CNC(=O)C(=O)NCCCO)c3ccco3)CC2)cc1 (stereo unspecified) | 86* | 0 | -2 | -2 | -3 | 0
CN(c1nnc(N)s1)C1CCCCC1 | 99* | x | 2 | -1 | 0 | -21
Cn1nnnc1Sc1ncnc2scc(Br)c12 | 8 | x | -4 | -3 | 0 | 342*
N=c1c(S(=O)(=O)c2ccc(Cl)cc2)cc2c(=O)n3ccccc3nc2n1CCN1CCOCC1 | -7 | -1 | -1 | x | -3 | 7
O=C(NNC(=S)NC(=O)c1sc2ccccc2c1Cl)c1ccc(Cl)cc1 | 98* | 0 | 5 | x | 3 | -9
O=C(CSC1=NS(=O)(=O)c2cc(F)ccc2N1)Nc1cccc(F)c1 | 97* | 1 | 1 | 2 | 0 | 14
Cc1cc(C(F)(F)F)n(-c2nc(C(=O)Nc3cccnc3)cs2)n1 | 5 | -2 | 2 | -3 | 1 | -9
C[C@H](CO)N1C[C@H](C)[C@@H](CN(C)S(=O)(=O)c2cn(C)cn2)OCCCC[C@H](C)Oc2ccc(NS(=O)(=O)c3ccc(F)cc3)cc2C1=O | x | x | x | 5 | x | x
COc1cc(/C=C/c2nc3ccccc3s2)cc(OC)c1O | 95* | -16 | 1 | 4 | 0 | 3
CC(C)n1cc(/C=N/Nc2ccc(C(=O)O)cc2)c2ccccc21 | 100* | 6 | -14 | -1 | -1 | 1
CC(C)(C)[S@@](=O)N1Cc2cc(C(=O)NCCc3ccncc3)nc(-c3cccc(-c4ccncc4)c3)c2[C@H]1CCO | x | x | x | -6 | x | x
COc1cccc(-c2nc(CS(=O)(=O)CC(=O)NC3CCC(C)CC3)c(C)o2)c1 (stereo unspecified) | 31 | -4 | 3 | 4 | 2 | 6
Cc1noc(C)c1S(=O)(=O)Nc1ccc2c(c1)C(=O)N([C@H](C)CO)C[C@H](C)[C@@H](CN(C)Cc1ccc(-c3ccccc3)cc1)O2 | x | x | x | -2 | x | x
O=C(NCc1nc2ncc(Br)cc2[nH]1)c1ccccc1 | -23 | -4 | -1 | x | -1 | 0
COc1ccccc1-c1ccc2n(c1=O)C[C@@H]1[C@@H](CO)[C@H](C(=O)N(C)C)N(CC3CCOCC3)[C@H]21 | x | x | x | -3 | x | x
Oc1ccccc1-c1n[nH]c(=S)n1Cc1ccccc1 | 24 | 0 | -1 | 9 | 0 | 8
O=C1c2ccccc2C(O)N1Cc1cccs1 (stereo unspecified) | x | -2 | 3 | 1 | 0 | 40
CCn1c(O)c(N=NC(=O)CNC(=O)Cc2ccccc2)c2ccccc21 | 12 | -2 | 2 | 4 | -2 | 11
c1ccc(Oc2nc(N3CCOCC3)nc(N3CCOCC3)n2)cc1 | 88* | -2 | -1 | x | 0 | -26
CCS(=O)(=O)NCC[C@@H]1CC[C@@H](NC(=O)C2CC2)[C@@H](CO)O1 | x | x | x | 2 | x | x
Nc1nc(SCC(=O)Nc2ccc([N+](=O)[O-])cc2Br)n[nH]1 | 48 | 0 | -3 | x | 0 | 9
CC(NC(=O)c1ccco1)C(c1cccs1)N1CCN(c2ccc(F)cc2)CC1 (stereo unspecified) | 99* | 6 | -1 | 7 | 0 | -4
CSC1=NSC2=NC(=O)/C(=C\c3cccs3)C(=N)N12 | 0 | 2 | -8 | x | 1 | -13
COc1ccc(CCC(=O)N2CCCC(Nc3ccc(C)c(C)c3)C2)cc1OC (stereo unspecified) | 99* | 9 | -1 | 4 | x | 2
SMILES | ALR inh | NSD2 HMT inh | Glyco luc inh | CASP6 VEID inh | CDK5 inh | SUMO Mot1 rescue
Cc1ccc(N=Nc2ccc(O)cc2)c(Br)c1 | 92* | 10 | -10 | 2 | 3 | -20
C[C@H]1CN([C@@H](C)CO)C(=O)Cc2cc(NC(=O)Cn3cnnn3)ccc2O[C@@H]1CN(C)Cc1ccc(Cl)c(Cl)c1 | x | x | x | 0 | x | x
Cc1[nH]nc2c1C(c1cn[nH]c1-c1ccc(F)cc1)C(C#N)=C(N)O2 (stereo unspecified) | 92* | 1 | -3 | x | 1 | 5
COc1ccc(-n2cc(-c3ccccc3)[nH]c2=S)c(OC)c1 | 90* | -1 | 14 | 1 | 0 | -24
Cc1ccsc1-c1nc(CSCC(=O)NCc2ccc3c(c2)OCO3)c(C)o1 | 99* | x | 5 | 1 | 1 | -7
C=CCn1c(SCC(=O)Nc2ccc(Br)cc2)nc(O)c(CC)c1=O | 98* | x | 3 | 0 | x | -19
O=C(CSc1nnc(CNC(=O)c2ccccc2F)o1)c1ccc(Cl)cc1 | 99* | x | 2 | x | 3 | -10

Screens as filed in PubChem BioAssay.
